Screening data: PubChem BioAssay, National Center for Advancing Translational Sciences (NCATS)
Most compounds without a hit are left out; they make up all but 10% or so of the library.
G9a block: qHTS Assay for Inhibitors of Histone Lysine Methyltransferase G9a. Histone-lysine N-methyltransferase EHMT2 (Homo sapiens), Q96KQ7. G9a H3K9 monomethylation, AlphaScreen, 2 h. Potency, µM (highest dose often 102 µM), usual class: inhibitors. 8.8% of 350,000 active. AID 504332, 2011; note: nearly all actives have a fitted effect of over 75% in size
Target sequence (Q96KQ7 913-1193 limits assumed): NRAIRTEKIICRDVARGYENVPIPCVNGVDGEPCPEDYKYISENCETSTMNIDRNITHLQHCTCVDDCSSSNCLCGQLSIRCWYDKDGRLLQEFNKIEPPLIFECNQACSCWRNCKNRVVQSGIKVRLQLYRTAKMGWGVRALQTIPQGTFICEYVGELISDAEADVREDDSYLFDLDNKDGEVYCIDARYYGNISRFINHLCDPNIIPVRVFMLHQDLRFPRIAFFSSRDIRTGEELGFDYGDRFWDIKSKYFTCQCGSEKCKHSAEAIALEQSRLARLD
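AlphaScreen detection with an anti-monomethyl H3K9 antibody quantified product after a 2 h room-temperature reaction containing 500 nM biotinylated H3K9 peptide, 20 µM SAM and 20 nM enzyme, which had been preincubated 15 min with compound.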
HP1b binding inh: HTS for Inhibitors of HP1-beta Chromodomain Interactions with Methylated Histone Tails. Chromobox protein homolog 1 (Homo sapiens), P83916. AlphaScreen HP1-beta / biotin-H3K9me3 peptide binding. Potency, µM (top dose mostly 114 µM), usual class: inhibitors. 0.56% of 390,000 active. AID 540317, 2011; note: nearly all actives have a fitted effect of over 70% in size
Target sequence (P83916 whole entry, looked up): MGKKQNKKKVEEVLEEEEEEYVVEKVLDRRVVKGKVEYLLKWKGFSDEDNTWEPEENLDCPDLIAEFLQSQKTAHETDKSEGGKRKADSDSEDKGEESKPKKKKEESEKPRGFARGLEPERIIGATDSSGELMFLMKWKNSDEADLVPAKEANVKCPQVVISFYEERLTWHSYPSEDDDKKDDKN
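HP1-beta protein (50 nM final) preincubated 30 min at room temperature with biotinylated H3(1-18)K9me3 peptide (50 nM) in PBS pH 7.4, 0.01% Tween-20, then compound added for 30 min. AlphaScreen streptavidin donor/nickel chelate acceptor beads (10 ug/mL final), 30 min dark, luminescence read.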
GLS inh: qHTS for Inhibitors of Glutaminase (GLS); Glutaminase kidney isoform, mitochondrial (Homo sapiens), O94925; GLS enzymatic activity, qHTS titration; Potency, µM (highest dose often 45.5 µM), most hits filed as inhibitors; 0.21% of 410,000 active
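hKGA in 45 mM KH2PO4 pH 8.2, 0.02% Tween-20 with pin-transferred compounds; 1 mM L-glutamine (stock) plus glutamate oxidase/HRP/Amplex Red coupling added. Fluorescence read initially and after 30 min at RT.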
BAZ2B block: qHTS Assay for Inhibitors of BAZ2B. Bromodomain adjacent to zinc finger domain protein 2B (Homo sapiens), Q9UIF8. AlphaScreen BAZ2B-H3K14Ac peptide displacement. Potency, µM (highest dose often 114 µM), usual class: inhibitors. 4.4% of 360,000 active. AID 504333, 2011; note: nearly all actives have a fitted effect of over 60% in size
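BAZ2B 50 nM plus b-H3(5-23)K14Ac 50 nM, PBS pH 7.4/0.01% Tween-20, 30 min RT; compound added (max 110 uM), 30 min RT; streptavidin donor/Ni-chelate acceptor beads 10 ug/mL final, 20 min dark; AlphaScreen read.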
JMJD2A Tudor: qHTS Assay for Inhibitors of JMJD2A-Tudor Domain. 4.4% of 390,000 active. Potency, µM (titrated, usually from 114 µM), most hits filed as inhibitors. AlphaScreen JMJD2A-Tudor / H3K4me3 peptide binding; note: nearly all actives have a fitted effect of over 50% in size
Large screens that a line does not name were inactive. Calls come from the whole dose curve; as a rule, active = well fitted curve in the direction sought with a large enough effect; inconclusive = small, poorly fitted or top-dose-only effect, or another doubt; inactive = no such curve, though single readings can be large; an effect the other way counts as inactive or inconclusive.

CCCOc1ccc(/C=N/Nc2ccc(C(=O)O)cc2)c(OCCC)c1	G9a block 39.8µM, BAZ2B block inconclusive, JMJD2A Tudor inconclusive
CCOc1ccc(S(=O)(=O)N(C)CC(=O)N2CCN(CC)CC2)cc1	none
COc1ccc(CCNC(=O)c2nc(-c3ccc(Cl)cc3)n3c2CCCCC3)c(OC)c1	G9a block 13µM, BAZ2B block 18µM, JMJD2A Tudor 18µM
O=C(CC1OC(=O)c2ccccc21)Nc1cc(Cl)ccc1N1CCCC1 (configuration not stated)	G9a block 56µM
Cc1ccc(C(=O)OCC(=O)NCc2cccs2)s1	none
CN(C)S(=O)(=O)c1cccc(CSCc2cccc(S(=O)(=O)N(C)C)c2)c1	none
CC(C)NC(=S)N/N=C/c1cc(Br)ccc1O	HP1b binding inh inconclusive, BAZ2B block 18µM, JMJD2A Tudor 50µM
Cc1csc(N/N=C/c2ccc([N+](=O)[O-])cc2)n1	none
CCC(=O)N1CCCC(C(=O)Nc2ccc3cn[nH]c3c2)CC1 (configuration not stated)	none (no result: G9a block, HP1b binding inh, BAZ2B block, JMJD2A Tudor)
C=CCc1cc(Cl)ccc1OCCOCCNC(C)CC (configuration not stated)	G9a block 10µM, HP1b binding inh inconclusive, BAZ2B block 50µM, JMJD2A Tudor 1.4µM
Cc1cc(C(=O)NNc2ccc(C(C)C)cc2)n(C(C)(C)C)n1	G9a block 7.9µM, BAZ2B block inconclusive, JMJD2A Tudor inconclusive
CCN(Cc1ccccc1)C(=O)CSc1nncn1C	G9a block 56µM, BAZ2B block inconclusive
Cn1ccc(=S)c2ccccc21	G9a block 32µM, JMJD2A Tudor 8.9µM (no result: BAZ2B block)
O=C(OC1CC2CC1[C@H]1CCCCN1C2=O)N1CCN(S(=O)(=O)c2ccccc2)CC1 (some centres not stated)	none (no result: G9a block, HP1b binding inh, BAZ2B block, JMJD2A Tudor)
CN1C(C(=O)Nc2ccc(F)cc2F)=CC(c2ccc3c(c2)OCO3)=NS1(=O)=O	none
O=C(NC(=S)N1CCCCC1CO)c1cc(Br)ccc1Cl (configuration not stated)	G9a block inconclusive, JMJD2A Tudor 7.94µM
CCc1ccccc1NC(=O)Cn1nnc2sc3c(c2c1=O)CCC(C(C)(C)C)C3 (configuration not stated)	none
CNc1ccccc1C(=O)OC	none
COC(=O)CC1C(C)(C)C(=O)C2CC3C4=CC(=O)OC(c5ccoc5)[C@]4(C)CCC3[C@@]1(C)C2=O (some centres not stated)	none (no result: HP1b binding inh, GLS inh, BAZ2B block, JMJD2A Tudor)
Cn1c(=O)c2c(nc(NCCOc3ccc(C(C)(C)C)cc3)n2C)n(C)c1=O	none
CC(C)(C)S(=O)(=O)c1cnc(-c2cnccn2)nc1N	none
CCOC(=O)C1=C(c2ccccc2)N=c2s/c(=C\c3ccco3)c(=O)n2C1c1cccs1 (configuration not stated)	G9a block inconclusive, BAZ2B block 11.2µM, JMJD2A Tudor 25.1µM
O=C(/C=C/Nc1ccc(Nc2ccccc2)cc1)c1cccs1	G9a block 3.98µM, HP1b binding inh inconclusive, BAZ2B block 12.6µM, JMJD2A Tudor inconclusive
CSc1ccc(/C=C2/C(C)=C(CC(=O)O)c3cc(F)ccc32)cc1	G9a block inconclusive (no result: HP1b binding inh, BAZ2B block, JMJD2A Tudor)
Cn1c(=O)c2c(nc(Oc3ccccc3Cl)n2Cc2ccc(C#N)cc2)n(C)c1=O	none (no result: BAZ2B block)
COc1ccc(-c2nn3c(-c4cc(-c5ccccc5)n[nH]4)nnc3s2)cc1	none (no result: G9a block, GLS inh, BAZ2B block)
c1ccc(Nc2c(-c3ccco3)nc3ccccn23)cc1	G9a block inconclusive, BAZ2B block 50.1µM
S=c1[nH]nc(-c2cc(-c3ccco3)[nH]n2)n1-c1ccccc1	BAZ2B block inconclusive, JMJD2A Tudor 50.1µM
CC(=O)c1ccc(NC(=O)C(C)Sc2nnc(C3CCCCC3)o2)cc1 (configuration not stated)	none (no result: HP1b binding inh, GLS inh, JMJD2A Tudor)
Cn1c(=O)[nH]c2cc(-c3noc(-c4ccc(F)cc4)n3)ccc21	none
COc1cccc(OC)c1C(=O)N1CCN(Cc2ccccc2C)CC1	G9a block 32µM, HP1b binding inh inconclusive, BAZ2B block 50µM
CCOC(=O)CSc1nc2ccccc2c(=O)n1Cc1ccco1	none
COc1cc(-c2nc(S(=O)(=O)c3ccc(C)cc3)c(N(C)C)o2)cc(OC)c1OC	G9a block 3.5µM, BAZ2B block inconclusive, JMJD2A Tudor inconclusive
O=C1CCCC2=C1Sc1ccccc1N2	GLS inh 12.6µM, BAZ2B block 44.7µM (no result: G9a block)
CCOC(=O)C1=C(C)OC(N)=C(C#N)C1c1cccs1 (configuration not stated)	none
O=C(O)c1ccc(/C=N/n2cc(-c3ccccc3)[nH]c2=S)cc1	GLS inh inconclusive, JMJD2A Tudor 2.8µM (no result: G9a block)
CCN(CC)CCOc1ccc(/C(=C(\Cl)c2ccccc2)c2ccccc2)cc1	HP1b binding inh inconclusive, BAZ2B block inconclusive, JMJD2A Tudor 31.6µM (no result: G9a block)
Cn1c(=O)c2cc(NC(=O)NCCc3ccccc3)ccc2n1Cc1ccc(F)cc1	none (no result: G9a block, HP1b binding inh, BAZ2B block, JMJD2A Tudor)
COc1ccc(C(C[N+](=O)[O-])c2c(C)cc3ccccn23)c(OC)c1 (configuration not stated)	G9a block 40µM, GLS inh inconclusive
O=C1OC(c2ccc3ccccc3c2O)(c2ccc3ccccc3c2O)c2ccccc21	HP1b binding inh inconclusive, GLS inh 11.2µM, JMJD2A Tudor 31.6µM (no result: G9a block, BAZ2B block)
OCCNc1nc(Nc2cccc(O)c2)nc2ccccc12	G9a block 71µM
S=C(Nc1ccc2nc(-c3ccccn3)c(-c3ccccn3)nc2c1)N1CCCCC1	none
CCCN1CNc2c(c(=O)[nH]c(=S)n2CCc2cc(C)ccc2C)C1	none (no result: G9a block, GLS inh, BAZ2B block)
C=CCN1C=C(C(C)=O)C(=O)CC1	none (no result: G9a block, BAZ2B block)
Cc1ccc(N(CCC#N)C(=O)COC(=O)C2CCN(S(=O)(=O)c3ccc4c(c3)OCCO4)CC2)cc1	G9a block 32µM
Cc1ccc(C(=O)Nc2ccc(S(=O)(=O)O)c3cc(S(=O)(=O)O)cc(S(=O)(=O)O)c23)cc1NC(=O)c1cccc(NC(=O)Nc2cccc(C(=O)Nc3cc(C(=O)Nc4ccc(S(=O)(=O)O)c5cc(S(=O)(=O)O)cc(S(=O)(=O)O)c45)ccc3C)c2)c1	G9a block 0.28µM, GLS inh 8.9µM (no result: HP1b binding inh, BAZ2B block, JMJD2A Tudor)
CN(C)c1ccc(NC(=O)Cn2c(SCc3ccc(F)cc3)nc3ccncc32)cc1	G9a block 6.3µM, BAZ2B block inconclusive, JMJD2A Tudor inconclusive
CC(C)C(=O)Nc1nc2c(ncn2[C@H]2CC(O)[C@@H](CO)O2)c(=O)[nH]1 (some centres not stated)	none (no result: G9a block, GLS inh, BAZ2B block)
CCOc1ccc(C(=O)CCC(=O)N(CC)CC(=O)NCc2cccs2)cc1	none
Cc1cccc(NC(=S)NC(=O)c2ccc(-c3ccccc3)cc2)n1	none
